From the supplement of paper PMC6555819

Legend:
Assay in all cases: PBM binding z-score (relative to random genomic background probes); higher = stronger binding; sequences stand for … in GC…GCGATTGACAGCGTAGAATGAAGG
[1] = test system: RARb homodimer (NR concentration 270 nM)
Outline: (§1)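 Ligand-free nuclear receptor dimers were bound for 1 h to custom Agilent 4×180K protein-binding microarrays. Detection used antibodies against each partner (one per run). Binding z-scores rest on regression-normalized fluorescence, with random background probes as the reference.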

[2] = test system: RARg:RXRa (NR concentration 270 nM, RXRa partner concentration 90 nM)
Outline: as §1

[3] = test system: RARg homodimer (NR concentration 270 nM)
Outline: as §1

[4] = test system: RXRa DBDmut IVT, anti-RXR (DBD mutation: RXRa K156A/R161A, NR concentration 90 nM)
Outline: as §1

[5] = test system: RXRa homodimer (NR concentration 180 nM)
Outline: as §1

[6] = test system: THRa:RXRa (NR concentration 90 nM, RXRa partner concentration 90 nM)
Outline: as §1

[7] = test system: THRa homodimer (NR concentration 90 nM)
Outline: as §1

[8] = test system: VDR:RXRa (NR concentration 270 nM, RXRa partner concentration 90 nM)
Outline: as §1

[9] = test system: VDR homodimer (NR concentration 270 nM)
Outline: as §1

| Sequence | PBM binding z-score [1] | PBM binding z-score [2] | PBM binding z-score [3] | PBM binding z-score [4] | PBM binding z-score [5] | PBM binding z-score [6] | PBM binding z-score [7] | PBM binding z-score [8] | PBM binding z-score [9] |
| --- | --- | --- | --- | --- | --- | --- | --- | --- | --- |
| TCGAGTAGGTTAGTCGGGGGATTCAGCCAACATA | 0.341 | 0.199 | 0.0266 | 0.48 | 0.178 | 1.25 | 0.267 | 0.946 | 0.183 |
| ATCGAAAGGTCGAAGATGAGTATACCCACCCGAA | 2.11 | 3.48 | 3.4 | 1.35 | 3.68 | 1.56 | -0.0753 | 2.36 | 0.844 |
| CAAACTAGATCAAGGTCAAAGTCGGTTTGTGCCA | 3.72 | 3.89 | 3.29 | 2.46 | 4.18 | 3.88 | 2.96 | 4.12 | 3.73 |
| AGTCAAAGTTCACTAGGTAACGTATGATTCAGCT | 3.72 | 4.86 | 5.88 | 4.22 | 3.76 | 2 | 0.141 | 3.93 | 3.34 |
| TCATTTAGGTAAAAGGTGAAAGTCGGTGTGGTAA | 1.9 | 1.81 | 1.04 | 1.68 | 2.47 | 2.14 | 0.844 | – | 0.375 |
| AGAATGAGGTTATTAAGATCGGGGAATTGCGGTC | 0.767 | 0.927 | 0.627 | 2.18 | 1.38 | 2.2 | 0.74 | 1.98 | 1.27 |
| AGTACGAGGGCAATGAGTTGATAGCACGGGTGGC | 1.2 | 1.06 | 1.62 | 2.1 | 0.711 | 1.07 | -0.111 | 5.08 | 2.98 |
| CCTATTAGTTGACCAGAAGGGCAACCGAAGCTCG | 1.88 | 1.45 | 0.985 | 0.633 | 0.786 | 0.606 | 0.383 | 0.596 | 0.595 |
| TAGCCTAGGTCATGGGCCAGTAAACCACGCGAAC | 2.99 | 4.38 | 5.19 | 0.473 | 3.77 | 3.25 | 1.12 | 2.07 | 0.514 |
| ATCTCTAGGTAAAGTTCAGGGAAAGATCGATAGA | 2.7 | 2.5 | 2.77 | 1.38 | 1.98 | 1.61 | 0.441 | 1.73 | 2.18 |
| TTTCCAAGGTGAAGGTCGTTGATCCCTCTGTAGA | 2.06 | 1.51 | 1.29 | 0.389 | 1.95 | 2.94 | 1.8 | 1.45 | 1.37 |
| GCTAGTTGGTCAGTAAAAGGTCTCACACCGGTCG | 1.45 | 0.572 | 0.449 | -0.133 | 0.172 | 0.0932 | 0.0808 | -0.141 | -0.174 |
| CCTACTGGGCCATTCAGAGATCATTGATCATATG | -0.395 | -0.116 | 0.345 | -0.0997 | -0.144 | -0.209 | -0.607 | -0.415 | -0.171 |
| CCTACTGGGCCAGGGTCATTGATCAGTCAAAGCA | 2.52 | 3.5 | 2.02 | 0.154 | 3.7 | 2.7 | 0.841 | 3.14 | 2.48 |
| CTTAGCAGGCCAATCTGGGTCACTCAAGGCTTGA | 2.2 | 0.952 | 1.3 | 0.294 | 0.782 | 3.77 | 0.497 | 0.462 | -0.119 |
| TTACCAAGGTGTAAGGTCGTTGATGCACGCCTTG | 0.961 | 0.528 | 0.368 | 0.411 | 1.35 | 2.49 | 1.59 | 1.08 | 1.62 |
| ATATGTAGGTTAGCTGGGGTAATTCAGACTAGGC | 0.856 | 0.69 | 0.761 | 0.642 | 0.773 | 3.87 | 0.672 | – | 0.606 |
| GCTATTAGTTGAAAGGCCAACCGAATGATTCTCG | 1.27 | 0.828 | 0.862 | 1.04 | 0.44 | 0.141 | -0.222 | – | 0.0426 |
